About 83,000 compounds went through this panel and 20% of them were active in at least one assay; those are over-represented in the sample as a whole.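 Note: values are percent growth. 100 is the growth of untreated cells, values between 100 and 0 indicate rising inhibition; between -100 and 0 indicates cell death.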 Active and inactive are the calls of the source. How the source made its calls: active means growth percent below 10; inactive means the rest.
Key:
Assay in all cases: NCI-60 one-dose screen, 48 h (100 = growth as untreated, 0 = no growth, -100 = all killed)
Details in all cases: 10 µM unless noted
HCT-15 colon = test system: HCT-15 colon
HT29 colon = test system: HT29 colon
SNB-75 CNS = test system: SNB-75 CNS
SNB-19 CNS = test system: SNB-19 CNS
U251 CNS = test system: U251 CNS
PC-3 prostate = test system: PC-3 prostate
SK-MEL-5 melanoma = test system: SK-MEL-5 melanoma
UACC-62 melanoma = test system: UACC-62 melanoma
LOX IMVI melanoma = test system: LOX IMVI melanoma
SK-MEL-28 melanoma = test system: SK-MEL-28 melanoma

Measured: growth

Cc1ccc(S(=O)(=O)c2nc(-c3ccccc3)oc2Sc2nc3ccccc3s2)cc1
inactive: HCT-15 colon 44.8% | HT29 colon 94.2% | SNB-75 CNS 70.8% | SNB-19 CNS 100% | U251 CNS 90.5% | PC-3 prostate 97.2% | SK-MEL-5 melanoma 53.3% | UACC-62 melanoma 80.3% | LOX IMVI melanoma 24.6% | SK-MEL-28 melanoma 109%

O=C(/C=C/c1ccc(Cl)cc1)c1cccc(OCCCOc2cccc(C(=O)/C=C/c3ccc(Cl)cc3)c2)c1
inactive: HCT-15 colon 90.3% | HT29 colon 98.6% | SNB-75 CNS 91.5% | SNB-19 CNS 99.1% | U251 CNS 86.3% | PC-3 prostate 104% | SK-MEL-5 melanoma 102% | UACC-62 melanoma 90% | LOX IMVI melanoma 99.1% | SK-MEL-28 melanoma 102%

CC(=O)ON1CCCC(P(=O)(OCCSC(=O)C(C)(C)C)OCCSC(=O)C(C)(C)C)C1=O (stereo not given)
active: U251 CNS 6.6% | SK-MEL-5 melanoma -2.99%
inactive: HCT-15 colon 12.1% | HT29 colon 19.3% | SNB-75 CNS 52% | SNB-19 CNS 19% | PC-3 prostate 48.1% | UACC-62 melanoma 20.4% | LOX IMVI melanoma 25.8% | SK-MEL-28 melanoma 30.7%

C[n+]1ccc(CCc2c[nH]c3ccccc23)cc1
inactive: HCT-15 colon 99.7% | HT29 colon 88.8% | SNB-75 CNS 74.6% | SNB-19 CNS 102% | U251 CNS 95.2% | PC-3 prostate 84% | SK-MEL-5 melanoma 104% | UACC-62 melanoma 101% | LOX IMVI melanoma 94.6% | SK-MEL-28 melanoma 100%

Cc1ccc(S(=O)(=O)OCCCOS(=O)(=O)c2ccc(C)cc2)cc1
inactive: HCT-15 colon 106% | HT29 colon 102% | SNB-75 CNS 99.7% | SNB-19 CNS 97.9% | U251 CNS 96.4% | PC-3 prostate 89.3% | SK-MEL-5 melanoma 116% | UACC-62 melanoma 103% | LOX IMVI melanoma 108% | SK-MEL-28 melanoma 109%

COc1cccc(NCc2nnc(Nc3ccc(Cl)cc3)c3ccccc23)c1
inactive: SNB-19 CNS 17.8%
active: HCT-15 colon -18.1% | HT29 colon -21% | SNB-75 CNS -6.06% | U251 CNS -56.2% | PC-3 prostate -13.6% | SK-MEL-5 melanoma -98.5% | UACC-62 melanoma -29.2% | LOX IMVI melanoma -58.7% | SK-MEL-28 melanoma -16.1%

COc1cnc2c(c1)C(=O)c1c-2n(CCCCl)c(=O)c2ccncc12
inactive: HCT-15 colon 75.5% | HT29 colon 49.5% | SNB-75 CNS 55.6% | SNB-19 CNS 55.4% | U251 CNS 33.6% | PC-3 prostate 54% | SK-MEL-5 melanoma 34.3% | UACC-62 melanoma 23.7% | LOX IMVI melanoma 33.8% | SK-MEL-28 melanoma 99.3%

Oc1ccc(/C=C/c2ccc(O)cc2)cc1
inactive: HCT-15 colon 33.3% | HT29 colon 101% | SNB-75 CNS 46.9% | SNB-19 CNS 89.2% | U251 CNS 39.1% | PC-3 prostate 55.3% | SK-MEL-5 melanoma 52% | UACC-62 melanoma 37.4% | LOX IMVI melanoma 44.4% | SK-MEL-28 melanoma 76.9%

C/C(Cc1ccc(Cl)cc1)=C(\c1ccc(OCCCN(C)C)cc1)c1ccc(OC(=O)Cc2ccccc2)cc1
inactive: HCT-15 colon 103% | HT29 colon 78.8% | SNB-75 CNS 92.8% | SNB-19 CNS 105% | U251 CNS 112% | PC-3 prostate 96.5% | SK-MEL-5 melanoma 102% | UACC-62 melanoma 105% | LOX IMVI melanoma 99.2% | SK-MEL-28 melanoma 103%

COc1ccc(CCN2C(=O)/C(=C/c3ccc(C4Oc5ccccc5C5CC(c6ccccc6)=NN54)cc3)SC2=S)cc1 (stereo not given)
inactive: HCT-15 colon 105% | HT29 colon 105% | SNB-75 CNS 101% | SNB-19 CNS 94.2% | U251 CNS 101% | PC-3 prostate 98% | SK-MEL-5 melanoma 101% | UACC-62 melanoma 97.5% | LOX IMVI melanoma 96.6% | SK-MEL-28 melanoma 117%

Cn1cc(-c2csc(-c3c[nH]c4ccc(F)cc34)n2)c2ccnc(Cl)c21
active: HCT-15 colon 5.69%
inactive: HT29 colon 29.8% | SNB-75 CNS 77.5% | SNB-19 CNS 91.4% | U251 CNS 49.6% | PC-3 prostate 62.1% | SK-MEL-5 melanoma 63.2% | UACC-62 melanoma 70.6% | LOX IMVI melanoma 67.5% | SK-MEL-28 melanoma 93.5%

O=C(Nc1ncc(Cc2ccccc2)s1)c1ccc2c(c1)OCCCO2
active: HT29 colon 9.72% | SK-MEL-5 melanoma 8.06%
inactive: HCT-15 colon 21.5% | SNB-75 CNS 34.3% | SNB-19 CNS 37.4% | U251 CNS 35.4% | PC-3 prostate 27.7% | UACC-62 melanoma 29% | LOX IMVI melanoma 29.9% | SK-MEL-28 melanoma 36.8%

O=C(Cc1ccccc1)Nc1cccc(N=Cc2ccccc2O)c1
inactive: HCT-15 colon 102% | HT29 colon 113% | SNB-75 CNS 73.8% | SNB-19 CNS 99.2% | U251 CNS 94.3% | PC-3 prostate 93.4% | SK-MEL-5 melanoma 106% | UACC-62 melanoma 101% | LOX IMVI melanoma 100% | SK-MEL-28 melanoma 111%

CS(=O)(=O)c1nnc(-c2ccccc2)s1
inactive: HCT-15 colon 71.4% | HT29 colon 82.2% | SNB-75 CNS 103% | SNB-19 CNS 107% | U251 CNS 106% | PC-3 prostate 96.4% | SK-MEL-5 melanoma 99.4% | UACC-62 melanoma 82.7% | LOX IMVI melanoma 71.2% | SK-MEL-28 melanoma 97.3%

C[C@@H]1O[C@@H](O[C@@H]2C[C@H](c3ccc4c(c3O)C(=O)C3=C(C4=O)[C@@]4(O)C(=O)C[C@](C)(O)C[C@@]4(O)C=C3)O[C@H](C)[C@H]2O)CC[C@@H]1O[C@H]1C[C@@H](O)[C@H](O)[C@@H](C)O1
inactive: HCT-15 colon 94.8% | HT29 colon 108% | SNB-75 CNS 90.7% | SNB-19 CNS 100% | U251 CNS 98.7% | PC-3 prostate 96% | SK-MEL-5 melanoma 101% | UACC-62 melanoma 97.8% | LOX IMVI melanoma 94.6% | SK-MEL-28 melanoma 116%

C=C(CNCCc1ccc(O)cc1)[C@@H]1CC[C@]2(CO)CC[C@]3(C)[C@H](CC[C@@H]4[C@@]5(C)CCC(=O)C(C)(C)[C@@H]5CC[C@]43C)[C@@H]12
inactive: SNB-75 CNS 91.2% | SNB-19 CNS 49% | PC-3 prostate 14.6%
active: HCT-15 colon 6.17% | HT29 colon -42.5% | U251 CNS -63.9% | SK-MEL-5 melanoma -4.88% | UACC-62 melanoma -29.5% | LOX IMVI melanoma -89.7% | SK-MEL-28 melanoma -10.8%

NS(=O)(=O)c1ccc(NC(=O)/C(=C\c2ccc(Cl)cc2Cl)NC(=O)c2ccccc2)cc1
inactive: HCT-15 colon 110% | HT29 colon 103% | SNB-75 CNS 81.4% | SNB-19 CNS 95.6% | U251 CNS 97.1% | PC-3 prostate 89.4% | SK-MEL-5 melanoma 90.2% | UACC-62 melanoma 74.9% | LOX IMVI melanoma 96.2% | SK-MEL-28 melanoma 110%

Cc1ccnc(Nc2ccc([N+](=O)[O-])c(NCCN3CCOCC3)n2)c1
inactive: HT29 colon 10.9% | SNB-75 CNS 56.8% | SNB-19 CNS 58.3% | U251 CNS 23.2% | PC-3 prostate 12.2% | UACC-62 melanoma 37.3% | LOX IMVI melanoma 22.8% | SK-MEL-28 melanoma 72%
active: HCT-15 colon 8.47% | SK-MEL-5 melanoma -3.36%

CO[C@H]1CC(=O)n2c3ccccc3c3c4c(c5c6ccccc6n1c5c32)C(=O)NC4=O
inactive: HCT-15 colon 62.4% | HT29 colon 26.3% | SNB-19 CNS 98.4% | U251 CNS 46.8% | PC-3 prostate 54.6% | SK-MEL-5 melanoma 60.7% | UACC-62 melanoma 44.9% | LOX IMVI melanoma 63.8% | SK-MEL-28 melanoma 39.9%
active: SNB-75 CNS 4.5%

O=C(N=Nc1c(O)[nH]c2ccccc12)Nc1ccc(F)cc1
inactive: HCT-15 colon 97% | HT29 colon 102% | SNB-75 CNS 91.3% | SNB-19 CNS 97% | U251 CNS 90.7% | PC-3 prostate 85.9% | SK-MEL-5 melanoma 101% | UACC-62 melanoma 79.3% | LOX IMVI melanoma 92.2% | SK-MEL-28 melanoma 108%

COc1ccc(C2=CC(c3cc(OC)c(OC)c(OC)c3)n3ncnc3N2)cc1 (stereo not given)
active: HT29 colon 1.66% | U251 CNS 6.34% | SK-MEL-5 melanoma 1.68%
inactive: HCT-15 colon 14.5% | SNB-75 CNS 40.4% | SNB-19 CNS 36% | PC-3 prostate 21.7% | UACC-62 melanoma 51.9% | LOX IMVI melanoma 22.2% | SK-MEL-28 melanoma 54.3%

CN(CCC(=O)c1ccccc1)CCC(=O)c1ccccc1
inactive: HCT-15 colon 103% | HT29 colon 117% | SNB-75 CNS 90.4% | SNB-19 CNS 93.1% | U251 CNS 98% | PC-3 prostate 95.5% | SK-MEL-5 melanoma 96.4% | UACC-62 melanoma 77.9% | LOX IMVI melanoma 75.6% | SK-MEL-28 melanoma 103%

CCN(CC)Cc1cc(Nc2ccnc3cc(Cl)ccc23)ccc1O
inactive: HCT-15 colon 68% | HT29 colon 81.2% | SNB-75 CNS 83.4% | SNB-19 CNS 88.7% | U251 CNS 89.4% | PC-3 prostate 93.2% | SK-MEL-5 melanoma 96.7% | UACC-62 melanoma 92.7% | LOX IMVI melanoma 85.8% | SK-MEL-28 melanoma 94.9%

CCN(CC)c1ccc(/C=N/NC(=O)Cc2ccc(Nc3ccnc(C(F)(F)F)c3)cc2)c(O)c1
active: SNB-75 CNS 5.89% | LOX IMVI melanoma 6.64%
inactive: HCT-15 colon 33.2% | HT29 colon 33.1% | SNB-19 CNS 30.9% | U251 CNS 25.7% | PC-3 prostate 53.3% | SK-MEL-5 melanoma 27.1% | UACC-62 melanoma 20.6% | SK-MEL-28 melanoma 31.7%

— PubChem BioAssay (NCI)
